In PubChem BioAssay (NCI) one finds growth data, which are given here for seven compounds.

The structures appear in SMILES notation. About 83,000 compounds went through this panel and 20% of them were active in at least one assay; those are over-represented in the sample as a whole.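 Treatment: one concentration, 48 hours, 96-well format. Scoring: percent growth, with anything below 10 considered active.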 Values without a mark were called inactive. The source made the active and inactive calls.

Test systems include NCI-H23 lung; NCI-H226 lung; NCI-H322M lung; HOP-62 NSCLC; NCI-H460 lung; NCI-H522 lung; A549/ATCC NSCLC; 786-0 renal; COLO 205 colon; DU-145 prostate; K-562 leukemia; MALME-3M melanoma; MDA-MB-231 breast; RXF 393 renal; SF-268 CNS; SF-295 CNS; SF-539 CNS; UACC-257 melanoma; M14 melanoma; HCT-15 colon.
Experiment in all cases: NCI-60 one-dose screen, 48 h (100 = growth as untreated, 0 = no growth, -100 = all killed)
What all share (conditions): 10 µM

Turning to `COc1cc2cc3c(nc2cc1OC)CCN3Cc1ccc(NC(=O)Nc2cc(C(F)(F)F)cc(C(F)(F)F)c2)cc1`, the growth is 77.9% in the test on NCI-H23 lung; 92.6% in the test with NCI-H226 lung; 72.5% in the test with NCI-H322M lung; 97.5% with HOP-62 NSCLC; 63.3% with NCI-H460 lung; 51.8% with NCI-H522 lung. The growth was 52.1% in the test with A549/ATCC NSCLC; 81.4% with 786-0 renal; 90% in the test on COLO 205 colon; 94.7% in the test on DU-145 prostate; 49.8% in the test on K-562 leukemia; 92.1% in the test on MALME-3M melanoma. For the same compound, the growth in the test with MDA-MB-231 breast was 57.4%; in the test on RXF 393 renal it was 82.5%; with SF-268 CNS, 78.6%; in the test on SF-295 CNS it was 69.6%; in the test on SF-539 CNS, 86.8%; with UACC-257 melanoma, 89%. Besides, the figures for the growth in the test with M14 melanoma and in the test on HCT-15 colon were 77.4% and 76.1%, respectively.

As for `CN(C)c1ccc(-c2cc(-c3cccc(NS(C)(=O)=O)c3)nc(N)c2C#N)cc1`, the growth with NCI-H23 lung is 21.5%; in the test with NCI-H226 lung it was 39.6%; in the test with NCI-H322M lung it was 21.1%; in the test with HOP-62 NSCLC it was 44.1%; in the test on NCI-H460 lung, 5.32% (active); in the test with NCI-H522 lung, 7.63% (active). The growth in the test on A549/ATCC NSCLC is 25.9%; in the test on 786-0 renal it was 31%; in the test on COLO 205 colon it was -71.2% (active); with DU-145 prostate, -25.5% (active); with K-562 leukemia, 10.9%; in the test on MALME-3M melanoma, -7.09% (active). Moreover, the growth is -8.96% (active) in the test on MDA-MB-231 breast; 20.3% in the test on RXF 393 renal; 20.8% with SF-268 CNS; 0.228% (active) with SF-295 CNS; 3.52% (active) with SF-539 CNS; 80.4% with UACC-257 melanoma. The growth in the test with M14 melanoma is 11.6%; in the test with HCT-15 colon, 24%.

With `O=C1Nc2ccccc2C1=NC1CCCCC1`, the growth was 95.2% in the test with NCI-H23 lung; 92% with NCI-H226 lung; 90.3% in the test with NCI-H322M lung; 88.3% with HOP-62 NSCLC; 105% in the test on NCI-H460 lung; 70.4% in the test on NCI-H522 lung. The growth in the test with A549/ATCC NSCLC was 103%; with 786-0 renal it was 93.6%; in the test with COLO 205 colon, 96.5%; in the test with DU-145 prostate, 110%; in the test on K-562 leukemia, 100%; with MALME-3M melanoma, 90.9%. Moreover, the growth with MDA-MB-231 breast was 103%; in the test on RXF 393 renal it was 107%; in the test with SF-268 CNS, 96%; with SF-295 CNS, 98.3%; in the test with SF-539 CNS it was 99.7%; in the test with UACC-257 melanoma, 100%. Moreover, the growth in the test with M14 melanoma was 106%; in the test on HCT-15 colon, 105%.

Take `c1ccc(CSc2nnc3c4c5c(sc4nc(-c4cccnc4)n23)CCCCCC5)cc1`: the growth in the test with NCI-H23 lung was 54.7%; in the test on NCI-H226 lung it was 67.1%; with NCI-H322M lung it was 99.7%; with HOP-62 NSCLC, 91.3%; in the test on NCI-H460 lung it was 19.3%; with NCI-H522 lung it was 6.26% (active). For the same compound, the growth was 36.8% with A549/ATCC NSCLC; 73.6% with 786-0 renal; 20.5% with COLO 205 colon; 56.4% with DU-145 prostate; 21.7% with K-562 leukemia; 16.2% in the test with MALME-3M melanoma. Moreover, the growth with MDA-MB-231 breast was 71.4%; in the test on RXF 393 renal it was 83.3%; in the test with SF-268 CNS, 57%; with SF-295 CNS it was 45.1%; in the test on SF-539 CNS it was 79.7%; with UACC-257 melanoma it was 35%. The growth in the test with M14 melanoma is 45%; in the test with HCT-15 colon, 94.2%.

With `COc1ccc(-c2nn(-c3cccc(NC(=O)Nc4ccc(Cl)c(C(F)(F)F)c4)c3)cc2-c2ccncc2)cc1Cl`, the growth with NCI-H23 lung was 9.49% (active); with NCI-H226 lung, 22.4%; in the test with NCI-H322M lung it was 19.1%; in the test on HOP-62 NSCLC it was 25.2%; in the test on NCI-H460 lung, 1.08% (active); in the test with NCI-H522 lung it was -8.34% (active). The growth is 8.45% (active) with A549/ATCC NSCLC; 19% in the test on 786-0 renal; -33.3% (active) in the test with COLO 205 colon; 22.7% in the test on DU-145 prostate; 15.4% in the test on K-562 leukemia; -8.87% (active) in the test on MALME-3M melanoma. Further, the growth with MDA-MB-231 breast was 0.455% (active); with RXF 393 renal it was 19.3%; with SF-268 CNS it was 31%; in the test on SF-295 CNS, -2.09% (active); in the test with SF-539 CNS, -7.12% (active); with UACC-257 melanoma, -7.89% (active). Also, the growth in the test on M14 melanoma is 6.17% (active); in the test on HCT-15 colon, 16.3%.

Consider `COc1ccc(-c2nn(-c3cccc(NC(=O)c4ccc(N5CCOCC5)c(C(F)(F)F)c4)c3)cc2-c2ccncc2)cc1Cl`, for which the growth in the test with NCI-H23 lung was 83.2%; with NCI-H226 lung, 83.6%; with NCI-H322M lung, 80.3%; in the test on HOP-62 NSCLC, 73.7%; with NCI-H460 lung, 62.1%; in the test on NCI-H522 lung, 41%. The growth in the test with A549/ATCC NSCLC is 54.7%; in the test on 786-0 renal, 37.9%; in the test with COLO 205 colon, 54.6%; in the test on DU-145 prostate it was 91.8%; with K-562 leukemia, 23.6%; in the test on MALME-3M melanoma, 48.7%. The growth with MDA-MB-231 breast is 66.4%; in the test on RXF 393 renal it was 18.7%; in the test on SF-268 CNS, 70.7%; in the test on SF-295 CNS, 9.97% (active); with SF-539 CNS, 41%; in the test with UACC-257 melanoma, 67.8%. The growth is 65% in the test with M14 melanoma and 53.5% with HCT-15 colon.

In the case of `C#Cc1ccc(-n2c(/C=C/c3ccc4ccccc4c3)nc3ncccc3c2=O)cc1`, the growth in the test on NCI-H23 lung is 67.5%; with NCI-H226 lung it was 13.2%; with NCI-H322M lung, 71.9%; with HOP-62 NSCLC, 63%; in the test on NCI-H460 lung it was 39%; in the test on NCI-H522 lung it was 8.75% (active). The growth is 34% in the test on A549/ATCC NSCLC; 54.3% with 786-0 renal; 26% with COLO 205 colon; 60.1% in the test with DU-145 prostate; 6.94% (active) in the test with K-562 leukemia; 39.5% in the test on MALME-3M melanoma. For the same compound, the growth with MDA-MB-231 breast was 42.1%; in the test on RXF 393 renal it was -21.4% (active); with SF-268 CNS, 37.8%; with SF-295 CNS, 19.6%; in the test on SF-539 CNS, 70.5%; in the test with UACC-257 melanoma, 13%. The growth in the test on M14 melanoma was 1.76% (active); in the test on HCT-15 colon, 25.4%.
